Source: PubChem BioAssay (Tox21)
Unmarked numbers belong to inactive results. Active and inactive are the calls of the source. Calls follow the shape of the dose curve; as a rule, active = well fitted curve in the direction sought with a large enough effect in the repeat runs; inconclusive = weak or mixed curves; inactive = flat fitted curve, though single readings scatter.

experiment: qHTS assay to test for compound auto fluorescence at 460 nm (blue) in HEK293 cell free culture (AID 720681); conditions: cell-free medium, autofluorescence 405/460 nm (blue); series mostly up to 46 µM; fluorescence, % of fluorescent control: at the top concentration
Excerpt: U.S. Tox21 Program National Center for Advancing Translational Sciences [NCATS] NIH Chemical Genomics Center [NCGC] U.S. Environmental Protection Agency [EPA] National Institutes of Environmental Health Sciences [NIEHS] National Toxicology Program [NTP] U.S. Food and Drug Administration [FDA] Tox21 Assay Overview: Compound auto fluorescence often interferes with screening of the compound library against various biological targets and signaling pathways. Some of these compounds may have fluorophoric properties. Such properties may interfere with the assay outputs resulting in false positives and/or negatives. To decrease such complications and ensure the compound activities are relevant in terms of biological response, the Tox21 10K compound library was screened for auto fluorescence. From the fluorophores used as reporter signals in our screening assays, the auto fluorescence equivalencies of compounds against three fluorophores have been evaluated: Triamterene, Fluorescein and Rose Bengal sodium for blue, green and red fluorescence, respectively. The fluorescence intensities were measured using Excitation/Emission wavelengths at 405/460nm, 485/535nm and 540/590nm for blue, green and red labels, respectively. This assay includes the blue fluorescence data.
Tox21 Assay Protocol Summary: 5 uL of culture medium (DMEM containing 10% FBS) per well was dispensed into black wall/clear bottom 1536-well plates using a Multidrop Combi Dispenser (ThermoFisher Scientific, Waltham, MA). After 23 nL compound or DMSO vehicle was transferred into assay plate by a pintool work station (Kalypsys, San Diego, CA), fluorescence intensities in the assay plates were measured by an Envision (PerkinElmer, Shelton, CT) plate reader using three labels for measuring blue, green and red fluorescence at […] 460, 535 and 590nm respectively.
% is scaled to controls: 0 for no effect and ±100 for the full control effect.

Row | Structure (SMILES) | Potency | fluorescence, % of fluorescent control
1 | C[C@]12N[C@H](Cc3ccccc31)c1ccccc12 | inactive | –
2 | C[C@]12CCC(=O)C[C@@H]1CC[C@@H]1[C@@H]2CC[C@@]2(C)[C@H]1CC[C@]2(C)O | – | -0.0002%
3 | CN[C@H]1C[C@@H](N)[C@H](O)[C@@H](O[C@@H]2O[C@H](CO)[C@H](O)[C@@H]3OC4(O[C@H]23)O[C@H](C(N)CO)[C@H](O)[C@H](O)[C@H]4O)[C@@H]1O (stereo not given in full) | inactive | –
4 | CC(C)[C@H]1C(=O)N2CCC[C@H]2[C@]2(O)O[C@](NC(=O)[C@@H]3C[C@@H]4c5cccc6[nH]cc(c56)C[C@H]4N(C)C3)(C(C)C)C(=O)N12 | – | 1.72%
5 | c1ccccc1 | – | -0.0243% [at 91.3 µM]
6 | CC(=O)O[C@H]1C[C@H](O[C@H]2[C@@H](O)C[C@H](O[C@H]3[C@@H](O)C[C@H](OC4CC[C@@]5(C)[C@H](CC[C@@H]6[C@@H]5CC[C@]5(C)[C@@H](C7=CC(=O)OC7)CC[C@]65O)C4)O[C@@H]3C)O[C@@H]2C)O[C@H](C)[C@H]1O[C@@H]1O[C@H](CO)[C@@H](O)[C@H](O)[C@H]1O (stereo not given in full) | – | -0.0073%
7 | CC(C)C[C@H](CN)CC(=O)O | – | -0.0719%
8 | [S]=[Sb](=[S])[S][Sb](=[S])=[S] | – | 0.0767%
9 | CC1(C)[C@H](C=C(Cl)Cl)[C@H]1C(=O)OCc1c(F)c(F)cc(F)c1F | – | -0.0051%
10 | CN1[C@@H]2CC[C@H]1CC(OC1c3ccccc3CCc3ccccc31)C2 (stereo not given in full) | – | -0.0158% [at 18.6 µM]
11 | Cc1cc(C)cc(C(=O)OC2C[C@H]3CC[C@@H](C2)N3C)c1 (stereo not given in full) | – | -0.0866%
12 | C[C@]12CC[C@H]3[C@@H](CCC4=CC(=O)CC[C@@]43C)[C@@H]1CC[C@H]2O | – | -0.121%
13 | CCC/C=C/C=C/C(=O)O[C@H]1/C(=C/C(=O)OC)C[C@H]2C[C@H]([C@@H](C)O)OC(=O)C[C@H](O)C[C@@H]3C[C@H](OC(C)=O)C(C)(C)[C@](O)(C[C@@H]4C/C(=C/C(=O)OC)C[C@H](/C=C/C(C)(C)[C@]1(O)O2)O4)O3 | – | -0.0955%
14 | CCCCCN(C)CCC(O)(P(=O)(O)O)P(=O)(O)O | – | -0.0011%
15 | CC(C)CCC(=O)O[C@H]1CC[C@H]2[C@@H]3CCC4=CC(=O)CC[C@]4(C)[C@H]3CC[C@]12C | – | 0.629%
16 | CN[C@@H]1C[C@@H](c2ccc(Cl)c(Cl)c2)c2ccccc21 | – | 0.0271%
17 | CN(C)CCCCCCN(C)C | – | -0.0018% [at 91.3 µM]
18 | COc1ccc(OC)c([C@@H](O)[C@H](C)N)c1 | – | -0.0054%
19 | CNC(=O)OCC[N+](C)(C)C | – | 0.219%
20 | Cc1ccccc1-n1c(C)nc2ccccc2c1=O | inactive | –

Row | Structure (SMILES) | Potency | fluorescence, % of fluorescent control
21 | CCC1(c2ccccc2)C(=O)NC(=O)N(C)C1=O (stereo not given) | – | -0.0033%
22 | CNc1ccc(C(=O)CC(O)CCC(C)C2OC(=O)CC(O)CC(=O)CC(O)CC(O)CC(O)CC(O)CC3(O)CC(O)C(C(=O)OC)C(CC(O[C@@H]4O[C@H](C)[C@@H](O)[C@H](N)[C@@H]4O)/C=C/C=C/C=C/C=C/C=C/C=C/C=C/C2C)O3)cc1 (stereo not given in full) | – | 0.271%
23 | CCOC(=O)C1(c2ccccc2)CCCN(C)CC1 (stereo not given) | – | -0.0999%
24 | O=C(NC(=O)c1c(F)cccc1F)Nc1ccc(Cl)c(Oc2ncc(C(F)(F)F)cc2Cl)c1 | – | -0.0725%
25 | NC1=NC(=O)N2CC12 (stereo not given) | – | -0.0563%
26 | COc1ccc2c(c1)C13CCCC[C@@H]1C(C2)N(C)CC3 (stereo not given in full) | – | 0.023%
27 | CCC(N)Cc1c[nH]c2ccccc12 (stereo not given) | inactive | –
28 | c1ccc2c(c1)Sc1ccccc1N2CC1CN2CCC1CC2 (stereo not given) | – | 0.0155%
29 | O=C1C=C2C=C[C@@H]3C[C@@]2(O1)[C@H]1CCCCN31 | – | -0.179%
30 | COC(=O)[C@]12CCC(C)(C)C[C@H]1[C@H]1C(=O)C=C3[C@@]4(C)C=C(C#N)C(=O)C(C)(C)[C@@H]4CC[C@@]3(C)[C@]1(C)CC2 | – | 0.0702%
31 | C[C@@H]1[C@@H]2Cc3ccc(O)cc3[C@@]1(C)CCN2CCc1ccccc1 | – | -0.0465% [at 91.3 µM]
32 | COc1ccc(OC)c(C[C@H](C)N)c1 | – | -0.192% [at 95.7 µM]
33 | O.O.O.O=C([O-])C(O)C(O)C(=O)[O-].O=C([O-])C(O)C(O)C(=O)[O-].[K+].[K+].[Sb].[Sb] (stereo not given) | – | 0.247%
34 | CC(C)NC(C)Cc1ccc(I)cc1 (stereo not given) | – | 0.0021%
35 | CC(=O)O[C@H]1CC[C@H]2[C@@H]3CCC4=CC(=O)CCC4=C3C=C[C@]12C | – | 3.21%
36 | CCCCCc1cc(O)c2c(c1)OC(C)(C)c1ccc(C)cc1-2 | – | 0.0577%
37 | C[N+]1([O-])[C@@H]2CC[C@H]1CC(OC(=O)C(CO)c1ccccc1)C2 (stereo not given in full) | inactive | –
38 | CCCSc1cc(OC)c(CCN)cc1OC | – | 1.41% [at 95.7 µM]
39 | CCNCC(O)c1cccc(O)c1 (stereo not given) | – | 0.0192% [at 18.6 µM]
40 | CN1[C@H]2CC[C@@H]1[C@@H](C(=O)O)[C@@H](OC(=O)c1ccccc1)C2 | inactive | –
